Reference: PubChem BioAssay (NCATS)
Several values for one entry are separate records, joined by “and”; a condition that tells them apart may be missing. Equal entries are not always repeated. Unmarked numbers belong to inactive results. Results filed as inconclusive are left out. Activity calls are given as the source filed them. Unless noted, the call rests on the fitted dose curve.

What was measured:
[1] = target: Cytochrome P450 1A2 (Homo sapiens) (UniProt P05177); assay: p450-cyp1a2 (AID 410); further: potency means the concentration at half of the fitted maximal effect;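 on activity change, negative = inhibition: -100% = full effect of reference inhibitor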
Method in brief: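 Human CYP1A2 (20nM) demethylated Luciferin-ME at its Km (100uM) in 100mM KPO4. After 10 min compound preincubation, NADPH regeneration ran the reaction 60 min at room temperature. Luciferin was read by luminescence, normalized to 57 uM furafylline.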

[2] = target: Glucocorticoid receptor (Homo sapiens) (UniProt P04150); assay: GR-EFC Redistribution (AID 451); details: CHO-K1 GR-EFC translocation, beta-gal luminescence, 2 h; further: potency means the concentration at half of the fitted maximal effect
Method in brief: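 Translocation of GR-ED fusion to nuclear EA restores b-gal, read by luminescence after 1 h room-temperature detection. Engineered CHO-K1 biosensor cells, 1,000/well, exposed 2 h at 37 C to titrations up to 46 uM final.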

[3] = target: Mitogen-activated protein kinase 10 (Mus musculus) (UniProt Q61831); assay: JNK3 AlphaScreen Assay (AID 530; active means well fitted curve in either direction with a large enough effect, not every such curve was filed as active;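 further: kinase came from lysate of stimulated human HepG2 cells; signal reports phosphorylation of biotinylated GST-cJun 1-79 at Ser73 with 10 µM ATP; series mostly up to about 57 µM; on the % scale 0 is the no-effect control and ±100 the full control effect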)
Method in brief: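 Room-temperature AlphaScreen kinase assay; pre-activated HepG2 lysate as JNK3 source, biotin-GST-cJun(1-79) substrate, 10 uM ATP, compound 15 min preincubation.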

[4] = AP1 Signaling Pathway (AID 357; active means well fitted curve in either direction with a large enough effect, not every such curve was filed as active;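 further: ME-180 reporter cells stimulated with EGF at its EC50 level; on the % scale 0 is the no-effect control and ±100 the full control effect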)
Method in brief: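 Modulation of EGF-driven AP-1 transcription was assessed with a beta-lactamase reporter in ME-180 cells. Compound and EC50 EGF were co-incubated 5 hours at 37 °C before 2.5-hour CCF4 loading at room temperature and dual-emission reading.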

[5] = NFAT Signaling Pathway (AID 444; active means well fitted curve in either direction with a large enough effect, not every such curve was filed as active;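 further: carbachol stimulus at about its EC50 of 1 µM final; on the % scale 0 is the no-effect control and ±100 the full control effect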)
Method in brief: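 Read-out: CCF4 FRET ratio (460 nm/530 nm) after 1 h RT dye loading, used for %activity and AC50 from titration series. Cells: Jurkat NFAT-β-lactamase/M1 line, treated with compound plus 1 uM carbachol for 5 h, 37 °C.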

[6] = Stat Signaling Pathway (AID 446; active means well fitted curve in either direction with a large enough effect, not every such curve was filed as active;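 further: ME-180 cervical cancer cells given 40 pM IL-6 alongside compound; SIE-controlled beta-lactamase reporter measured as 460/530 nm FRET emission ratio; on the % scale 0 is the no-effect control and ±100 the full control effect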)
Method in brief: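 ME-180 SIE-bla cells; overnight plating; cpd + IL-6 40 pM, 5 h, 37 C; LiveBLAzer 2.5 h RT; 460/530 nm emission ratio. Normalized to 300 pM IL-6 and 125 nM JAK inhibitor controls.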

[7] = target: Glucocorticoid receptor (Homo sapiens) (UniProt P04150); assay: GR-GFP Redistribution (AID 450;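 active means compounds whose dose series gives a full or clear partial fitted curve of increased nuclear translocation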; further: potency means the concentration at half of the fitted maximal effect); details: U2OS GR-GFP nuclear translocation, laser cytometry, 2 h
[8] = Cell Viability - BJ (AID 421); details: BJ fibroblast viability, qHTS;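 further: potency means the concentration at half of the fitted maximal effect; cells exposed to compound for 40 hours at 37 °C before readout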
Method in brief: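 Luminescent ATP signal (CellTiter-Glo, 20 min at room temperature) served as the read-out of viable BJ cells after 40 hours of compound treatment. Responses were scaled between DMSO and 100 uM tamoxifen, and AC50 values were obtained by Hill modeling.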

[9] = Cell Viability - Jurkat (AID 426;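 active means dose-dependent loss of cell ATP signal giving a full or clear fitted curve, ranked by lower potency value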; further: potency means the concentration at half of the fitted maximal effect); details: qHTS
Method in brief: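 Jurkat (clone E6-1, human T-cell leukemia) cells, 5000/well in complete medium, were exposed to compound for 40 hr at 37 °C. Viability was read as intracellular ATP by CellTiter-Glo luminescence; AC50 came from Hill fits of concentration-response data.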

[10] = Cell Viability - Hek293 (AID 427;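 active means compounds whose dose-response curve shows a full or clear partial loss of cell viability, called from curve shape rather than a numeric limit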;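 further: potency means the concentration at half of the fitted maximal effect; cells exposed to compound for 40 hours at 37 °C before reading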); details: qHTS
Method in brief: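 Luminescent ATP read-out (CellTiter-Glo, 20 min RT) after 40 hr compound exposure at 37 °C in complete medium. Signal normalized to DMSO (basal) and 100 uM tamoxifen (100% inhibition); concentration-response fitted with the standard Hill equation to give AC50.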

[11] = Cell Viability - HepG2 (AID 433); details: qHTS;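 further: potency means the concentration at half of the fitted maximal effect; potency for ATP loss meaning cytotoxicity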
Method in brief: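 ATP luminescence (CellTiter-Glo) after 40 h compound exposure, 37 °C, HepG2, 1500 cells/well, complete medium. Normalized: DMSO = basal, 100 uM tamoxifen = 100% inhibition. AC50 via standard Hill equation.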

[12] = Cell Viability - MRC5 (AID 434); details: MRC5 lung fibroblast viability, qHTS;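 further: potency means the concentration at half of the fitted maximal effect; potency reflects cytotoxicity seen as loss of intracellular ATP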
Method in brief: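 qHTS cytotoxicity in human lung fibroblast MRC5 cells; 40 hr treatment, 37 °C; cellular ATP by luciferase luminescence; DMSO = 0%, 100 uM tamoxifen = 100% inhibition; Hill-fit AC50.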

[13] = Cell Viability - SK-N-SH (AID 435); details: SK-N-SH neuroblastoma cell viability qHTS; further: potency means the concentration at half of the fitted maximal effect
Method in brief: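 CellTiter-Glo ATP luminescence, 20 min RT read; cells pre-plated 5 hr, compound 40 hr at 37 °C, 1500 cells/well, complete medium. Normalized DMSO = 0, 100 uM tamoxifen = 100% inhibition; Hill-fit AC50.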

[14] = Cell Viability - N2a (AID 540; active means well fitted curve in the direction sought with a large enough effect; an effect the other way counts as inactive or inconclusive;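 further: plate controls were DMSO alone for no effect and tamoxifen control for full effect; nearly all actives have a fitted effect of over 45% in size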)
Method in brief: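 Mouse neuroblastoma N2a cells (1500/well) were preincubated 5 hr at 37 °C, then exposed to compounds for 40 hr at 37 °C in complete medium. Viability was read as intracellular ATP by CellTiter-Glo luminescence; AC50 from Hill fits.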

[15] = Cell Viability - NIH 3T3 (AID 541; active means well fitted curve in the direction sought with a large enough effect; an effect the other way counts as inactive or inconclusive;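 further: plate controls were DMSO alone for no effect and tamoxifen positive control for full effect; nearly all actives have a fitted effect of over 25% in size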)
Method in brief: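 NIH 3T3 mouse embryo fibroblasts (1000 cells/well) were plated in complete medium and treated with compound for 40 hr at 37 °C. Viability was read as intracellular ATP by CellTiter-Glo luminescence; AC50 values came from Hill-equation fits of concentration-response data.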

[16] = Cell Viability - HUV-EC-C (AID 542; active means well fitted curve in the direction sought with a large enough effect; an effect the other way counts as inactive or inconclusive; further: on the % scale 0 is the no-effect control and ±100 the full control effect; nearly all actives have a fitted effect of over 35% in size)
Method in brief: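 HUV-EC-C normal human vascular endothelial cells, 1000 cells/well, pre-incubated 5 hr at 37 °C, then exposed to compounds for 40 hr at 37 °C in complete medium. Viability measured as intracellular ATP by CellTiter-Glo luminescence; AC50 from Hill fits.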

[17] = Cell Viability - H-4-II-E (AID 543; active means well fitted curve in the direction sought with a large enough effect; an effect the other way counts as inactive or inconclusive; further: on the % scale 0 is the no-effect control and ±100 the full control effect; nearly all actives have a fitted effect of over 35% in size)
Method in brief: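 Rat hepatoma H-4-II-E cells (1500/well) were plated, incubated 5 hr at 37 °C, then exposed to compounds for 40 hr at 37 °C. Cellular ATP was read by CellTiter-Glo luminescence; AC50 came from Hill-equation fits of concentration-response data.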

[18] = Cell Viability - SH-SY5Y (AID 544; active means well fitted curve in the direction sought with a large enough effect; an effect the other way counts as inactive or inconclusive;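 further: 0% = DMSO alone and -100% = 100 µM tamoxifen; nearly all actives have a fitted effect of over 55% in size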)
Method in brief: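 Human neuroblastoma SH-SY5Y cells (1500/well) in complete medium were exposed to compounds for 40 hr at 37 °C; intracellular ATP was then quantified by CellTiter-Glo luminescence after 20 min at room temperature. AC50 came from Hill-equation concentration-response fits.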

[19] = Cell Viability - Renal Proximal Tubule (AID 545; active means well fitted curve in the direction sought with a large enough effect; an effect the other way counts as inactive or inconclusive;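 further: 0% = DMSO only and -100% = 100 µM tamoxifen; nearly all actives have a fitted effect of over 40% in size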)
Method in brief: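 Rat kidney proximal tubule cells, freshly isolated; 1000 cells/well, 5 hr settle, compound 40 hr 37 °C. CellTiter-Glo 20 min RT, luminescence read. AC50 by standard Hill fit.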

[20] = target: Lysosomal acid glucosylceramidase (Homo sapiens) (UniProt P04062); assay: Glucocerebrosidase-p2 (AID 348; in the data active means potency below about 10 µM; further: potency means the concentration at half of the fitted maximal effect); details: purified GBA, blue fluorogenic substrate, 40 min
Method in brief: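 Compounds titrated from 0.6 nM upwards against 0.2 nM enzyme in pH 5.9 citric acid/KH2PO4, taurocholate, tween-20; blue fluorogenic substrate 80 uM, 40 min room temperature, stopped and read Ex 365/Em 440 for AC50.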

Sequence of Cytochrome P450 1A2 (Homo sapiens) (P05177 whole entry, looked up): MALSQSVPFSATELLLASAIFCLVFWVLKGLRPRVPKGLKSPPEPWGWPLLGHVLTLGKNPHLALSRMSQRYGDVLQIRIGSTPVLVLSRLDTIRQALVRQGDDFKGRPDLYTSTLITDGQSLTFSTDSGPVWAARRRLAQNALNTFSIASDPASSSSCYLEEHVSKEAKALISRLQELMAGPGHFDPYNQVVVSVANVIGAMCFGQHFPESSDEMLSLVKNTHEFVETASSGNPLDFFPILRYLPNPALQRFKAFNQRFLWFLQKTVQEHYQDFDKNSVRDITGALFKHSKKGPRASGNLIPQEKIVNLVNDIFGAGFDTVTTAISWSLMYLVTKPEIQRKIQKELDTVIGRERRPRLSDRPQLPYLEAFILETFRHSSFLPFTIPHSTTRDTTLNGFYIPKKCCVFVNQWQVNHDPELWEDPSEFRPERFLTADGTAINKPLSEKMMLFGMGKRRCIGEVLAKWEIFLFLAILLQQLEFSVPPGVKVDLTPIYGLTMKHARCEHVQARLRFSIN
Sequence of Glucocorticoid receptor (Homo sapiens) (P04150 whole entry, looked up, the tested form may be a part): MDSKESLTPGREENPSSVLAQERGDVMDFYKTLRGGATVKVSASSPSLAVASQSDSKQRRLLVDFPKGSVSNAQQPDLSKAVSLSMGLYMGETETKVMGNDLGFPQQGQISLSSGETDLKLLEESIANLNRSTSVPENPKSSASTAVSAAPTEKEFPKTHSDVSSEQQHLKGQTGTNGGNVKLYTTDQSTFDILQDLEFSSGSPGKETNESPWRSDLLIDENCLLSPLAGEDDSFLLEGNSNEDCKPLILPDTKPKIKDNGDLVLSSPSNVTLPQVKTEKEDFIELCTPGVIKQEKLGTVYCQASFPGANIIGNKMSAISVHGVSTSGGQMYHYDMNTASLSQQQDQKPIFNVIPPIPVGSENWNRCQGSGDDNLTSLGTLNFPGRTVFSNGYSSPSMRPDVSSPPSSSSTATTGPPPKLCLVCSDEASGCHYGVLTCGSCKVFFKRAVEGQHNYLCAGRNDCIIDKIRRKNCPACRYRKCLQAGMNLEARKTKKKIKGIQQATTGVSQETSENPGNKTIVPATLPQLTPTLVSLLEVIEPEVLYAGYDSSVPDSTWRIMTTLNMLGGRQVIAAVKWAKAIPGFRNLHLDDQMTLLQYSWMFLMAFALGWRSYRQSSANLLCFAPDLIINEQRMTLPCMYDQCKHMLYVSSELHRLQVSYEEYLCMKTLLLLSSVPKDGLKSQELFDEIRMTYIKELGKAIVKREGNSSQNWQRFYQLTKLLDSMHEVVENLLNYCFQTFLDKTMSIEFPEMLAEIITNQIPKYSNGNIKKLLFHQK
Sequence of Lysosomal acid glucosylceramidase (Homo sapiens) (P04062 whole entry, looked up): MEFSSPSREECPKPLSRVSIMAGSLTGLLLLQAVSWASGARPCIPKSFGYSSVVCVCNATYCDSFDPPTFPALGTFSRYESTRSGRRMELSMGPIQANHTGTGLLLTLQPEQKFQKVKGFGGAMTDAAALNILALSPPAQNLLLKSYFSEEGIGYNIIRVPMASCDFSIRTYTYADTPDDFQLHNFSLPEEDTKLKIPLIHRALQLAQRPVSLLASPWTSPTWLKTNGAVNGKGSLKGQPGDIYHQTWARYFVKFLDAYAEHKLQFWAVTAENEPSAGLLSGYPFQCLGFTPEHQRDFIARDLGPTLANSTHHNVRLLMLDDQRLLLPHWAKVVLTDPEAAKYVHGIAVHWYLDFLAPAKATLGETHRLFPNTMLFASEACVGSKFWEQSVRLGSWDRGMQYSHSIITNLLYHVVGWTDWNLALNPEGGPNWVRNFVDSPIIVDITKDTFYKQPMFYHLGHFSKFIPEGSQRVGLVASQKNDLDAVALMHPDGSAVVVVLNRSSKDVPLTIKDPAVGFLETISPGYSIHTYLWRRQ

COc1cc(C[C@H]2C(=O)OC[C@@H]2Cc2ccc(OC)c(OC)c2)ccc1O
Potency [1]: 31.6 µM (active) | Potency [2]: > 46 µM | outcome [3]: inactive

Cc1ccc(OC[C@H](O)[C@H](C)NC(C)C)c2c1CCC2
outcome [4]: inactive | Potency [1]: 1.58 µM (active) and 398 nM (active) | outcome [5]: inactive | outcome [6]: inactive | Potency [7]: > 46 µM | Potency [2]: > 46 µM | outcome [3]: inactive

COC(C)=O
Potency [8]: > 92 µM | Potency [9]: > 92 µM | Potency [10]: > 92 µM | Potency [11]: > 92 µM | Potency [12]: > 92 µM | Potency [13]: > 92 µM | outcome [3]: inactive | outcome [14]: inactive | outcome [15]: inactive | outcome [16]: inactive | outcome [17]: inactive | outcome [18]: inactive | outcome [19]: inactive

COc1ccc2[nH]c(=O)c3c(c2c1)OC(C)(C)C=C3
Potency [1]: 0.316 µM (active) | Potency [7]: > 46 µM | Potency [2]: > 46 µM | outcome [3]: inactive

CN(C)Cc1ccccc1
Potency [8]: > 92 µM | Potency [9]: > 92 µM | Potency [10]: > 92 µM | Potency [11]: > 92 µM | Potency [12]: > 92 µM | Potency [13]: > 92 µM | outcome [3]: inactive | outcome [14]: inactive | outcome [15]: inactive | outcome [16]: inactive | outcome [17]: inactive | outcome [18]: inactive | outcome [19]: inactive

COC1=CC(=O)C[C@@H](C)[C@@]12Oc1c(Cl)c(OC)cc(OC)c1C2=O
Potency [1]: inactive | Potency [7]: > 46 µM | Potency [2]: > 46 µM | outcome [3]: inactive

C=Cc1ccccc1
Potency [8]: > 92 µM | Potency [9]: > 92 µM | Potency [10]: > 92 µM | Potency [11]: > 92 µM | Potency [12]: > 92 µM | Potency [13]: > 92 µM | outcome [3]: inactive | outcome [14]: inactive | outcome [15]: inactive | outcome [16]: inactive | outcome [17]: inactive | outcome [18]: inactive | outcome [19]: inactive

CN(C)CCCn1cc(C2=C(c3c[nH]c4ccccc34)C(=O)NC2=O)c2ccccc21
Potency [1]: 7.94 µM (active) | Potency [7]: > 46 µM | Potency [2]: > 46 µM

CCc1ccccc1OC[C@@H](O)CN[C@H]1CCCc2ccccc21
Potency [1]: 12.6 µM (active) | Potency [7]: > 46 µM | Potency [2]: > 46 µM | outcome [3]: inactive

O=C(O)CC(O)(CC(=O)O)C(=O)O
Potency [8]: > 92 µM | Potency [9]: 58 µM (active) | Potency [10]: > 92 µM | Potency [11]: > 92 µM | Potency [12]: > 92 µM | Potency [13]: > 92 µM | outcome [3]: inactive | outcome [14]: inactive | outcome [15]: inactive | outcome [16]: inactive | outcome [17]: inactive | outcome [18]: inactive | outcome [19]: inactive

O=C(O)c1cc2ccccc2c(Cc2c(O)c(C(=O)O)cc3ccccc23)c1O
Potency [20]: > 11.4 µM | activity change, negative = inhibition [4]: 13.4% [at 7.69 µM] | activity change, negative = inhibition [1]: -4% [at 2.29 µM] | activity change, negative = inhibition [5]: 6.69% [at 7.69 µM] | outcome [6]: inactive | Potency [2]: > 9.22 µM | activity change, negative = inhibition [3]: 3.49% [at 11.4 µM]

CCCCCCCCCC(=O)O
Potency [8]: > 92 µM | Potency [9]: > 92 µM | Potency [10]: > 92 µM | Potency [11]: > 92 µM | Potency [12]: > 92 µM | Potency [13]: > 92 µM | outcome [3]: inactive | outcome [14]: inactive | outcome [15]: inactive | outcome [16]: inactive | outcome [17]: inactive | outcome [18]: inactive | outcome [19]: inactive

C[C@]12CC[C@@H]3c4ccc(OS(=O)(=O)O)cc4CC[C@H]3[C@@H]1CCC2=O
outcome [4]: inactive | outcome [5]: inactive | outcome [6]: inactive | Potency [7]: > 20.6 µM

CC(=O)C1=C(O)C=C2Oc3c(C(C)=O)c(O)c(C)c(O)c3[C@]2(C)C1=O
Potency [1]: 2 µM (active) | Potency [7]: > 46 µM | Potency [2]: > 46 µM | outcome [3]: inactive

CC(C)CCNC(=O)[C@H](CC(C)C)NC(=O)[C@H]1O[C@@H]1C(=O)O
outcome [4]: inactive | outcome [5]: inactive | outcome [6]: inactive | Potency [7]: > 20.6 µM

NCCCC(=O)O
outcome [4]: inactive | Potency [1]: inactive | outcome [5]: inactive | Potency [7]: > 46 µM | Potency [2]: > 46 µM | outcome [3]: inactive
